Test results as given in the supplement of paper PMC11732987, “Enantioselective OTUD7B fragment discovery through chemoproteomics screening and high-throughput optimisation” (Communications Chemistry, 2025).
Unmarked numbers belong to inactive results.

How the values were obtained:
Assay in all cases: log2 ratio of Biotin-Ahx-Ub-VS probe labelling (fragment/DMSO); higher = less target engagement (more negative = stronger competition), active = hit call of the paper (q ≤ 0.05, log2 ratio ≤ -1)
Details in all cases: compound concentration: 200 uM; treatment time: 3 h
OTUD6B = target: T1, OTUD6B (UniProt Q8N6M0)
T1 sequence (whole entry): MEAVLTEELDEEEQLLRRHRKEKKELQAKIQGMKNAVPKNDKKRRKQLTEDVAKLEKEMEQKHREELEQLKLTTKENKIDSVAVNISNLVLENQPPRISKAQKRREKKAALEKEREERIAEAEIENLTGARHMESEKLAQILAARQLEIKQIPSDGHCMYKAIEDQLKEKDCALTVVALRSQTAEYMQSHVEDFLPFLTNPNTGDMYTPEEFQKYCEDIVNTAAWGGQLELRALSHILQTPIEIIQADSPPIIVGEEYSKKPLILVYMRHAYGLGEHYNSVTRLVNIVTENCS
Method in brief: (§1)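 Fragment (200 µM) or vehicle was incubated for 3 h with triplicate HEK293T lysate samples of 495 µg, which were then treated with Biotin-Ahx-Ub-VS at 0.5 µM final for 1 h. Labelled DUBs were enriched on NeutrAvidin, digested with LysC and trypsin, and analysed by diaPASEF LC-MS/MS. Values are average log2 fragment/vehicle ratios from an unpaired t-test on global-median-normalised Spectronaut label-free quantities, using proteins with ≥2 unique peptides.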

OTUD7B = target: T2, OTUD7B (UniProt Q6GQQ9)
T2 sequence (whole entry): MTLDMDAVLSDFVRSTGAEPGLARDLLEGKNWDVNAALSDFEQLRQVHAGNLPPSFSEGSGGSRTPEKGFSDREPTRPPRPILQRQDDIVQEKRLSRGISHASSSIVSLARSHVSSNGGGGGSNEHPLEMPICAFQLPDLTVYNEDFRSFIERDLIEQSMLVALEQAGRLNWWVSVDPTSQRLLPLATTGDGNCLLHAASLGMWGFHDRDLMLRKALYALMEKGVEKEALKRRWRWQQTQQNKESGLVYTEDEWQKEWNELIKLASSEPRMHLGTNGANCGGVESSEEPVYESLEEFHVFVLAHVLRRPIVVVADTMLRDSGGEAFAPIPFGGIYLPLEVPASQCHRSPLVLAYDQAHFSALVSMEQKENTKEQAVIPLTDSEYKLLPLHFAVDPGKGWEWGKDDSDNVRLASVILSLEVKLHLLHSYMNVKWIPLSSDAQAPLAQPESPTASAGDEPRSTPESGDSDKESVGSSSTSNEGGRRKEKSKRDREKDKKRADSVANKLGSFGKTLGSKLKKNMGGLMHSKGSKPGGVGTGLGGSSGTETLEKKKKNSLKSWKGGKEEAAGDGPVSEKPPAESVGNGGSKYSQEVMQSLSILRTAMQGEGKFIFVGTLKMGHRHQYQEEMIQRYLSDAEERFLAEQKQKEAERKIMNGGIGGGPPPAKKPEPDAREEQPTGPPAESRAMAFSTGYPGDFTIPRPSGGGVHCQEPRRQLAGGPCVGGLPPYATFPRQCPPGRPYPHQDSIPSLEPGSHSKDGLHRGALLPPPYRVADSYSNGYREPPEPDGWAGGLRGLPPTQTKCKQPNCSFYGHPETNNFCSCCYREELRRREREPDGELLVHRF
Method in brief: as §1

PRPF8 = PRPF8 (UniProt Q6P2Q9)
Method in brief: as §1

PSMD7 = target: T3, PSMD7 (UniProt P51665)
T3 sequence (whole entry): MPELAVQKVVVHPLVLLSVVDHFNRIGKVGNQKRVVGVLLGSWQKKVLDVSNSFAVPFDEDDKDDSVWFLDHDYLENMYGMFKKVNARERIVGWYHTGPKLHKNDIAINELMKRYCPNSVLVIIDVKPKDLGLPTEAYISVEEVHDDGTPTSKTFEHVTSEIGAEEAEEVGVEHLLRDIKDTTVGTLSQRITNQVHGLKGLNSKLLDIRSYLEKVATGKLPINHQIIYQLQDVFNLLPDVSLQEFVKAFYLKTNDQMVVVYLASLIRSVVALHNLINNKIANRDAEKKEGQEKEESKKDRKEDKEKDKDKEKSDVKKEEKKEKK
Method in brief: as §1

UCHL1 = UCHL1 (UniProt P09936)
Method in brief: as §1

UCHL3 = target: T4, UCHL3 (UniProt P15374)
T4 sequence (whole entry): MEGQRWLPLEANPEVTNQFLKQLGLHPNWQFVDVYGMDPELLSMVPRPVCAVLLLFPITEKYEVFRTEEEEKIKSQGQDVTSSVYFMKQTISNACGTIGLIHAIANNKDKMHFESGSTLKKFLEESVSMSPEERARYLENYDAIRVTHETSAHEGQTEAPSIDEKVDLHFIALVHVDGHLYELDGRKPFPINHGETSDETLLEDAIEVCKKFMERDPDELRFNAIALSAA
Method in brief: as §1

UCHL5 = target: T5, UCHL5 (UniProt Q9Y5K5)
T5 sequence (whole entry): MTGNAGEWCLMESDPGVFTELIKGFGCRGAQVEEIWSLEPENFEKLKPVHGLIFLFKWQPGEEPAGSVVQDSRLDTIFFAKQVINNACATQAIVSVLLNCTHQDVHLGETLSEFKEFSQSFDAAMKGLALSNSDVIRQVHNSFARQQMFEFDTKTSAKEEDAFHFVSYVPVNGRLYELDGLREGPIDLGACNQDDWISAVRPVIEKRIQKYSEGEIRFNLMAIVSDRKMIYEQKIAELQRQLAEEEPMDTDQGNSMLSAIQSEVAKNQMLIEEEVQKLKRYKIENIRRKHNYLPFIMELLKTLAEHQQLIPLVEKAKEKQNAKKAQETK
Method in brief: as §1

USP10 = USP10 (UniProt Q14694)
Method in brief: as §1

USP15 = target: T6, USP15 (UniProt Q9Y4E8)
T6 sequence (whole entry): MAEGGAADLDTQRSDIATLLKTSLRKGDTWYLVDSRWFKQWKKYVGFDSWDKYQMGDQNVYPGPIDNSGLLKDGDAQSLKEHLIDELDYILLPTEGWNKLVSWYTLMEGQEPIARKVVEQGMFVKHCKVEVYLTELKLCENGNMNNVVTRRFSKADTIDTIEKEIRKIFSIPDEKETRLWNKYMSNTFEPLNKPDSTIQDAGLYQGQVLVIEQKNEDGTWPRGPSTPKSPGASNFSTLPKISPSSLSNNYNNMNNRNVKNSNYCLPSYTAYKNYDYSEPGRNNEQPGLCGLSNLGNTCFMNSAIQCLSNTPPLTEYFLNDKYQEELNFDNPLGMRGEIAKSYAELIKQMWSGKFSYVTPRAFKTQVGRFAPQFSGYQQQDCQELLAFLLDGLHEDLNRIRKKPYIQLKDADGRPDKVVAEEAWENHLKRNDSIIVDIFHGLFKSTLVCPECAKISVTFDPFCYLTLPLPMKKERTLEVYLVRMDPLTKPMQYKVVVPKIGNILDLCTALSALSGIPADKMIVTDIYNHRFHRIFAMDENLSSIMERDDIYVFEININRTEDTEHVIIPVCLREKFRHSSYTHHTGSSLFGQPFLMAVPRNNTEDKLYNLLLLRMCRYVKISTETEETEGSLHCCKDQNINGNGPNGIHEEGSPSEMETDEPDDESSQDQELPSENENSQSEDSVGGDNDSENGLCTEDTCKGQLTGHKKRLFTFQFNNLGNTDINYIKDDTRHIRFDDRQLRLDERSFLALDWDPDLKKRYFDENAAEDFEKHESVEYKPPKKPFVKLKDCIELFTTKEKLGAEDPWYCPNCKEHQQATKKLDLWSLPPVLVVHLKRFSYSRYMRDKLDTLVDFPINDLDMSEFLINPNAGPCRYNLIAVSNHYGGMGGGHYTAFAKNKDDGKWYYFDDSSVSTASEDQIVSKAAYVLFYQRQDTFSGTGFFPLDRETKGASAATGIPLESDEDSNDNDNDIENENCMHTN
Method in brief: as §1

USP16 = USP16 (UniProt Q9Y5T5)
Method in brief: as §1

Sequence of USP10 (Q14694 whole entry): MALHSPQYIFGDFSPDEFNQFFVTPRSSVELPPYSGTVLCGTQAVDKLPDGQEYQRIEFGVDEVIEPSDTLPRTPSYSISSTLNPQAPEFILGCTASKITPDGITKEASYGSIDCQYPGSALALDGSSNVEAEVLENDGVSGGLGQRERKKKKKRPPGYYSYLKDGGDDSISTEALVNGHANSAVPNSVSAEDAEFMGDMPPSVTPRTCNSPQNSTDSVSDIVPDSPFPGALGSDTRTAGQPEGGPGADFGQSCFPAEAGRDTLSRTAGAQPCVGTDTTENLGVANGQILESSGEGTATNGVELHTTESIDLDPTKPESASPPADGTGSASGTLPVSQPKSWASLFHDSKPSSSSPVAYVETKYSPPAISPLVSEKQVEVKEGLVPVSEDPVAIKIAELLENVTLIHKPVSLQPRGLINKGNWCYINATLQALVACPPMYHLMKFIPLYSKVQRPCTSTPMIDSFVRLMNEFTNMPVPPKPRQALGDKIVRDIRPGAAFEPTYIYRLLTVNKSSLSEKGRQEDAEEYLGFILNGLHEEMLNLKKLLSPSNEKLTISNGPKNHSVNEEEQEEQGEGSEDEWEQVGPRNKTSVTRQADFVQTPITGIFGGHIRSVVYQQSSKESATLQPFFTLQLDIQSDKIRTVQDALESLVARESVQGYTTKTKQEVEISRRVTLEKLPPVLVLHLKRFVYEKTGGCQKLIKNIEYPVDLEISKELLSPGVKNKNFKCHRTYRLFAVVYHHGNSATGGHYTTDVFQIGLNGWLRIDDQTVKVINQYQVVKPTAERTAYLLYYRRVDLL
Sequence of USP16 (Q9Y5T5 whole entry, looked up): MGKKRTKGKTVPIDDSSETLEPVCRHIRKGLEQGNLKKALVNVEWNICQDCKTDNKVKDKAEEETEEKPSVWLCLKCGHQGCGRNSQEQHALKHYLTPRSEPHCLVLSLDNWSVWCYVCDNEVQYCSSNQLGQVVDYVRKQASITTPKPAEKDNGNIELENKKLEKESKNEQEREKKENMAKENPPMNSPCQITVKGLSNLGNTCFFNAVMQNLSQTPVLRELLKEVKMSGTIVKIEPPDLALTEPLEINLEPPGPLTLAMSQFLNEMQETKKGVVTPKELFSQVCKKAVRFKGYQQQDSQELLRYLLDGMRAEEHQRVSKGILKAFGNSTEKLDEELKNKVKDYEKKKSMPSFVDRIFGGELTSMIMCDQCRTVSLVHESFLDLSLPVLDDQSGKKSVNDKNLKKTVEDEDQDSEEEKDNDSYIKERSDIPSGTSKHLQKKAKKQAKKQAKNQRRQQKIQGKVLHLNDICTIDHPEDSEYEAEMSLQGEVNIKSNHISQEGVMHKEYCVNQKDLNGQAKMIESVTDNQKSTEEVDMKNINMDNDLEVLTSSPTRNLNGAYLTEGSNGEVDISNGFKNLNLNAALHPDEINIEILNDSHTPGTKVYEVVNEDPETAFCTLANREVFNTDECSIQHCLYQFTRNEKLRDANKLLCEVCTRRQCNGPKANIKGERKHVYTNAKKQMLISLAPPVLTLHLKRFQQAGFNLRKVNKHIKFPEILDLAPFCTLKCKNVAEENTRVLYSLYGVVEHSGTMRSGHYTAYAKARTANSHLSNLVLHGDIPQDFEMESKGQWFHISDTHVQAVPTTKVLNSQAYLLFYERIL
Sequence of UCHL1 (P09936 whole entry, looked up): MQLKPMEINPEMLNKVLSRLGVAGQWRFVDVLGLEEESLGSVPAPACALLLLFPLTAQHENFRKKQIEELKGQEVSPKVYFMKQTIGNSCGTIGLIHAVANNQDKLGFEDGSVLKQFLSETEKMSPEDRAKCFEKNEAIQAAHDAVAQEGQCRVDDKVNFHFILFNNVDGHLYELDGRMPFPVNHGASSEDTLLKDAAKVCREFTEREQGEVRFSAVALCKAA

N#Cc1ccccc1N1CCN(C(=O)CCl)CC1
log2 ratio of Biotin-Ahx-Ub-VS probe labelling (OTUD6B): -0.533
log2 ratio of Biotin-Ahx-Ub-VS probe labelling (OTUD7B): -0.626
log2 ratio of Biotin-Ahx-Ub-VS probe labelling (PRPF8): -0.322
log2 ratio of Biotin-Ahx-Ub-VS probe labelling (PSMD7): -0.0914
log2 ratio of Biotin-Ahx-Ub-VS probe labelling (UCHL1): -2.04 (active)
log2 ratio of Biotin-Ahx-Ub-VS probe labelling (UCHL3): -0.341
log2 ratio of Biotin-Ahx-Ub-VS probe labelling (UCHL5): -0.894
log2 ratio of Biotin-Ahx-Ub-VS probe labelling (USP10): -0.051
log2 ratio of Biotin-Ahx-Ub-VS probe labelling (USP15): -0.781
log2 ratio of Biotin-Ahx-Ub-VS probe labelling (USP16): -0.37
